The values below come from PubChem BioAssay (NCI).

Among the test systems are SR leukemia; RPMI-8226 leukemia; OVCAR-8 ovarian; OVCAR-5 ovarian; OVCAR-4 ovarian; SK-OV-3 ovarian; IGROV1 ovarian; OVCAR-3 ovarian; HS 578T breast; NCI/ADR-RES ovarian.
What all share (experiment): NCI-60 one-dose screen, 48 h (100 = growth as untreated, 0 = no growth, -100 = all killed)
Details in all cases: 10 µM unless noted

This is part of a sample that, as a whole, favours compounds with a hit. Of some 83,000 tested, about 20% had one in any assay.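 Cells were grown in 96-well plates and exposed to the test compound at a single concentration for 48 hours; results are reported as percent growth, with values below 10 considered active.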 Values without a mark were called inactive. The source made the active and inactive calls.

Take `Cn1c(=O)c2[nH]c(CC(=O)O)nc2n(C)c1=O`: the growth was 99.3% with SR leukemia; 108% in the experiment on RPMI-8226 leukemia; 102% in the experiment on OVCAR-8 ovarian; 106% with OVCAR-5 ovarian; 118% in the experiment on OVCAR-4 ovarian; 106% in the experiment on SK-OV-3 ovarian. The growth in the experiment with IGROV1 ovarian was 103%; with OVCAR-3 ovarian it was 108%; in the experiment on HS 578T breast it was 107%.
As to `Nc1ncc([N+](=O)[O-])cn1`, the growth in the experiment with SR leukemia is 104%; in the experiment with RPMI-8226 leukemia it was 98.6%; in the experiment on OVCAR-8 ovarian, 95.8%; with OVCAR-5 ovarian, 102%; in the experiment with OVCAR-4 ovarian, 106%; with SK-OV-3 ovarian, 106%. Also, the growth with IGROV1 ovarian was 109%; with OVCAR-3 ovarian, 104%; in the experiment on HS 578T breast, 101%; in the experiment with NCI/ADR-RES ovarian, 105%.
On to `Ic1cccs1`, for which the growth is 97.9% in the experiment on SR leukemia; 106% with RPMI-8226 leukemia; 99.2% with OVCAR-8 ovarian; 107% with OVCAR-5 ovarian; 102% in the experiment with OVCAR-4 ovarian; 115% in the experiment on SK-OV-3 ovarian. In addition, the growth with IGROV1 ovarian is 105%; in the experiment on OVCAR-3 ovarian, 107%; in the experiment with HS 578T breast, 98.8%; with NCI/ADR-RES ovarian, 98.8%.
For the molecule `CC1(C)CCC(C)(C)NC(=S)N1`, the growth with SR leukemia was 92.1%; in the experiment on RPMI-8226 leukemia, 96.4%; in the experiment on OVCAR-8 ovarian it was 106%; in the experiment with OVCAR-5 ovarian, 102%; in the experiment with OVCAR-4 ovarian, 107%; in the experiment with SK-OV-3 ovarian, 105%. Also, the figures for the growth with IGROV1 ovarian, in the experiment with OVCAR-3 ovarian and in the experiment on HS 578T breast were 121%, 111% and 109%, respectively.
Consider `CCOS(=O)(=O)c1ccc([N+](=O)[O-])cc1`, for which the growth in the experiment with SR leukemia is 88.2%; in the experiment with RPMI-8226 leukemia, 106%; in the experiment on OVCAR-8 ovarian, 104%; with OVCAR-5 ovarian it was 103%; with OVCAR-4 ovarian it was 101%; in the experiment with SK-OV-3 ovarian it was 111%. For the same molecule, the growth with IGROV1 ovarian is 105%; in the experiment on OVCAR-3 ovarian, 106%; in the experiment on HS 578T breast, 108%; in the experiment with NCI/ADR-RES ovarian it was 105%.
On to `CCOP(=O)(OCC)/C(=C\N1C(=O)CC(=O)NC1=S)C(=O)OC`, for which the growth with SR leukemia is 96.7%; in the experiment on RPMI-8226 leukemia it was 101%; in the experiment on OVCAR-8 ovarian it was 97.6%; with OVCAR-5 ovarian it was 98.7%; in the experiment on OVCAR-4 ovarian, 94.3%; with SK-OV-3 ovarian, 104%. The growth is 103% with IGROV1 ovarian, 114% in the experiment with OVCAR-3 ovarian, 98.4% in the experiment on HS 578T breast and 104% with NCI/ADR-RES ovarian.
As for `CCN(CC)c1ccc2nc3ccc(N=Nc4ccc(N(C)C)cc4)cc3[n+](-c3ccccc3)c2c1`, the growth was -18.3% (active) with SR leukemia; -23.6% (active) in the experiment on RPMI-8226 leukemia; 5.08% (active) in the experiment on OVCAR-8 ovarian; -58.2% (active) with OVCAR-5 ovarian; -100% (active) with OVCAR-4 ovarian; -8.27% (active) in the experiment with SK-OV-3 ovarian. In addition, the growth was 14.5% with IGROV1 ovarian and -30.6% (active) with OVCAR-3 ovarian.
Regarding `Nc1ncnc(Nc2ccc(C(F)(F)F)cc2)n1`, the growth with SR leukemia was 102%; in the experiment on RPMI-8226 leukemia, 109%; in the experiment on OVCAR-8 ovarian it was 102%; in the experiment on OVCAR-5 ovarian it was 99.8%; with OVCAR-4 ovarian it was 107%; in the experiment on SK-OV-3 ovarian it was 100%. The growth in the experiment with IGROV1 ovarian is 100%; in the experiment on OVCAR-3 ovarian it was 113%; in the experiment with HS 578T breast, 108%; in the experiment on NCI/ADR-RES ovarian, 104%.
Turning to `S=C(Sc1ccc(Cl)cc1)Sc1ccc(Cl)cc1`, the growth with SR leukemia is -46.5% (active); in the experiment with RPMI-8226 leukemia it was -46.6% (active); with OVCAR-8 ovarian it was 22.1%; in the experiment on OVCAR-5 ovarian, 60.1%; with OVCAR-4 ovarian, 10.1%; with SK-OV-3 ovarian it was 109%. Moreover, the growth with IGROV1 ovarian was -49.8% (active); with OVCAR-3 ovarian, -64.7% (active); with HS 578T breast, 7.84% (active); with NCI/ADR-RES ovarian it was 5.64% (active).
In the case of `Cc1ccc(OC(=O)c2ccccc2)cc1`, the growth in the experiment on SR leukemia is 102%; in the experiment with RPMI-8226 leukemia, 113%; in the experiment with OVCAR-8 ovarian, 101%; with OVCAR-5 ovarian it was 100%; in the experiment with OVCAR-4 ovarian, 114%; with SK-OV-3 ovarian it was 107%. Further, the growth was 132% with IGROV1 ovarian, 115% with OVCAR-3 ovarian, 141% with HS 578T breast and 113% with NCI/ADR-RES ovarian.
Regarding `N#Cc1ccc(OC(=O)Nc2cc(Cl)cc(Cl)c2)cc1`, the growth in the experiment on SR leukemia is -30.4% [100 µM] (active); in the experiment on RPMI-8226 leukemia, -13% [100 µM] (active); with OVCAR-8 ovarian, 7.55% [100 µM] (active); with OVCAR-5 ovarian, 9.02% [100 µM] (active); in the experiment on OVCAR-4 ovarian it was 11.4% [100 µM]; in the experiment on SK-OV-3 ovarian, -6.95% [100 µM] (active). In addition, the growth with IGROV1 ovarian is 18% [100 µM]; in the experiment with OVCAR-3 ovarian, 7.77% [100 µM] (active); in the experiment with HS 578T breast, -11.5% [100 µM] (active); in the experiment on NCI/ADR-RES ovarian, -4.12% [100 µM] (active).
Take `CC(=O)NCNC(C)=O`: the growth is 85.3% with SR leukemia; 97% in the experiment with RPMI-8226 leukemia; 98% in the experiment on OVCAR-8 ovarian; 105% in the experiment on OVCAR-5 ovarian; 110% with OVCAR-4 ovarian; 113% in the experiment on SK-OV-3 ovarian. Also, the growth in the experiment with IGROV1 ovarian was 113%; with OVCAR-3 ovarian, 120%; in the experiment with HS 578T breast, 111%; in the experiment on NCI/ADR-RES ovarian, 111%.
For the molecule `O=C(c1ccccc1O)N1CCCC1`, the growth in the experiment on SR leukemia is 99.5%; with RPMI-8226 leukemia it was 94.8%; with OVCAR-8 ovarian, 99.3%; with OVCAR-5 ovarian, 98.9%; in the experiment on OVCAR-4 ovarian it was 109%; in the experiment on SK-OV-3 ovarian, 95.8%. Also, the growth is 103% with IGROV1 ovarian, 110% in the experiment on OVCAR-3 ovarian, 111% with HS 578T breast and 101% in the experiment on NCI/ADR-RES ovarian.
`Oc1ccc(CCC2CCNc3ccccc32)cc1` (stereo unspecified): the growth is 75.7% in the experiment on SR leukemia; 45.2% with RPMI-8226 leukemia; 73.4% in the experiment on OVCAR-8 ovarian; 97.9% with OVCAR-5 ovarian; 63.2% with OVCAR-4 ovarian; 73.1% in the experiment on SK-OV-3 ovarian. Also, the growth is 91.1% in the experiment on IGROV1 ovarian, 84.1% with OVCAR-3 ovarian, 91.8% in the experiment with HS 578T breast and 74.7% with NCI/ADR-RES ovarian.
Consider `O=C1NC(=O)/C(=C\c2ccncc2)N1`, for which the growth with SR leukemia was 92.2%; in the experiment on RPMI-8226 leukemia, 103%; with OVCAR-8 ovarian, 103%; with OVCAR-5 ovarian, 98.3%; with OVCAR-4 ovarian, 98.6%; in the experiment on SK-OV-3 ovarian, 99.2%. In addition, the growth in the experiment on IGROV1 ovarian was 109%; in the experiment with OVCAR-3 ovarian, 94.3%; with HS 578T breast, 95%; in the experiment on NCI/ADR-RES ovarian, 103%.
